# Reference: PubChem BioAssay (NCI)
# Compounds without any hit were thinned out: in the full panel of roughly 79,000, 15% have a hit. Values without a mark were called inactive. Activity calls are given as the source filed them. Cut-off read from the data, not from the text of the source: active = growth inhibition above about 70%; inactive = the rest.
# Key:
# [1] = NCI Yeast Anticancer Drug Screen. Data for the rad50 strain (AID 155);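 note: 0% = growth of vehicle-only cultures of the same strain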; settings: S. cerevisiae rad50 strain growth inhibition, hits give high values
# In short: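 Readout: growth inhibition relative to vehicle-treated cultures. Compound exposure was carried out in a genetically defined yeast strain deficient in DNA damage repair.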
# [2] = NCI Yeast Anticancer Drug Screen. Data for the mec2-1 strain (AID 157); settings: S. cerevisiae mec2-1 strain, hits give high values
# In short: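 Vehicle-treated cultures served as reference for growth inhibition of compound-exposed mec2-1 yeast.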
# [3] = NCI Yeast Anticancer Drug Screen. Data for the sgs1 mgt1 strain (AID 161);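 note: 0% = growth of cultures given vehicle only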; settings: S. cerevisiae sgs1 mgt1 strain, hits give high values
# In short: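 Inhibition of yeast growth, normalised to vehicle-treated controls, is reported for a strain bearing genetic alterations in DNA damage repair.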
# [4] = NCI Yeast Anticancer Drug Screen. Data for the cln2 rad14 strain (AID 165);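 note: 0% = growth equal to vehicle treated cultures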; settings: S. cerevisiae cln2 rad14 strain, hits give high values
# In short: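 Each compound was tested on cln2 rad14 yeast. Inhibition of growth was calculated against vehicle-exposed controls.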
# [5] = NCI Yeast Anticancer Drug Screen. Data for the bub3 strain (AID 167); settings: S. cerevisiae bub3 mutant strain, hits give high values
# In short: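 Readout: yeast growth inhibition, expressed relative to vehicle-only wells. The test organism is a mutant strain from a panel with lesions in DNA repair or checkpoint genes.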
# [6] = NCI Yeast Anticancer Drug Screen. Data for the mlh1 rad18 strain (AID 175); settings: S. cerevisiae mlh1 rad18 strain growth inhibition, hits give high values
# In short: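 Vehicle-treated cultures served as the reference for growth inhibition in a yeast strain carrying DNA damage repair alterations exposed to each compound.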
# [7] = at 5.0 µM (retest, dose inferred, filed as 0.5)
# [8] = at 50.0 µM (retest, dose inferred, filed as 5.0)
Structure (SMILES),"growth inhibition [1, 7]","growth inhibition [1, 8]",growth inhibition ([1]; at 50.0 µM),"growth inhibition [2, 7]","growth inhibition [2, 8]",growth inhibition ([2]; at 50.0 µM),"growth inhibition [3, 7]","growth inhibition [3, 8]",growth inhibition ([3]; at 50.0 µM),"growth inhibition [4, 7]","growth inhibition [4, 8]",growth inhibition ([4]; at 50.0 µM),"growth inhibition [5, 7]","growth inhibition [5, 8]",growth inhibition ([5]; at 50.0 µM),"growth inhibition [6, 7] [%]","growth inhibition [6, 8]",growth inhibition ([6]; at 50.0 µM)
C/C(=N\NC(=S)N1CCN(c2ccccc2)CC1)c1nccs1,28%,96% (active),90.5% (active),56%,98% (active),91.8% (active),33%,99% (active),91.1% (active),22%,98% (active),90.9% (active),63%,99% (active),88.3% (active),34,97% (active),89.8% (active)
O=C(O)c1c[nH]c2cc(Cl)ccc2c1=O,4%,-5%,-1.55%,1%,5%,-20.9%,-8%,-3%,-22.1%,2%,1%,90.9% (active),1%,-2%,-19.8%,-1,-4%,12.2%
Clc1ccc2nc3ccccc3nc2c1,-31%,96% (active),94.7% (active),26%,67%,86.8% (active),-5%,81% (active),79.6% (active),-9%,79% (active),80.7% (active),21%,78% (active),92.3% (active),-4,94% (active),93.8% (active)
CCN(CC)CCNc1ccc(C)c2sc3cccc(O)c3c(=O)c12,86% (active),99% (active),99.2% (active),3%,72% (active),99.7% (active),15%,96% (active),99.5% (active),2%,85% (active),55.5%,10%,96% (active),99.5% (active),12,99% (active),99.3% (active)
O=C1c2ccccc2C(=O)c2cc(S(=O)(=O)Cl)ccc21,68%,99% (active),76.1% (active),97% (active),99% (active),60.9%,94% (active),98% (active),69.2%,55%,99% (active),-49.5%,98% (active),99% (active),72.5% (active),59,99% (active),75.8% (active)
COc1ccc(C(CC(=O)c2ccccc2)Sc2ccccc2N)cc1 (stereo not given),46%,52%,-4.15%,54%,51%,26.9%,-13%,32%,32.4%,44%,20%,-13.3%,35%,57%,49.8%,36,46%,7.35%
Cc1ccc(S(=O)(=O)OCC(C)(C)C)cc1,-152%,-169%,8.4%,-48%,-59%,2.05%,-63%,-69%,-2.7%,-61%,-83%,-29.6%,-57%,5%,86.8% (active),-125,-127%,14.5%
COc1ccc(CNC(C#N)c2ccccc2)cc1OC (stereo not given),7%,-2%,99% (active),2%,-3%,99.7% (active),3%,-2%,99.7% (active),5%,-3%,99.5% (active),1%,-4%,99.6% (active),2,-5%,99.5% (active)
N=c1c2ccccc2cc2c3ccccc3ccn12,45%,93% (active),97.3% (active),47%,97% (active),98% (active),56%,95% (active),97.8% (active),54%,93% (active),86% (active),57%,95% (active),96.5% (active),60,96% (active),96.1% (active)
CN1C(=S)C(=N)OC1c1ccccc1F (stereo not given),7%,91% (active),84.3% (active),16%,97% (active),75.3% (active),7%,98% (active),85.6% (active),-2%,82% (active),33.4%,10%,99% (active),89.2% (active),-13,96% (active),84.8% (active)
O=C(O)Cc1ccc2c(c1O)C(=O)c1ccccc1C2=O,1%,20%,89.3% (active),0%,31%,67.2%,1%,28%,78.8% (active),-2%,7%,57.5%,0%,50%,65.9%,0,29%,74.1% (active)
Cc1cc(Cl)c2cc(Cc3ccc(Br)cc3)ccc2n1,-3%,10%,16.5%,-10%,20%,36%,11%,37%,43.9%,1%,-1%,50.6%,4%,12%,37.6%,15,15%,55.9%
ONC(=Nc1ccccc1)c1ccccc1,-137%,73% (active),95.4% (active),-42%,47%,98.3% (active),-55%,78% (active),96.3% (active),-58%,86% (active),96.6% (active),-66%,35%,95.2% (active),-120,75% (active),97.9% (active)
CCN(CC)CCOC(=O)c1ccc(N=Nc2ccc(O)c3ccccc23)cc1,0%,99% (active),98.8% (active),4%,100% (active),99.1% (active),6%,99% (active),99% (active),6%,99% (active),86.8% (active),-2%,99% (active),41.1%,-7,99% (active),99% (active)
COC(=O)C1CCN(Cc2ccccc2)CC1=O (stereo not given),38%,57%,89.3% (active),48%,51%,92.1% (active),77% (active),100% (active),93.2% (active),83% (active),100% (active),90% (active),81% (active),98% (active),90% (active),37,47%,89.9% (active)
Fc1cccc(NC(=S)SCc2ccco2)c1,9%,84% (active),97.7% (active),-1%,93% (active),84.2% (active),2%,80% (active),96% (active),-2%,45%,61.2%,-11%,61%,82% (active),-1,89% (active),97.2% (active)
COc1ccc(S)cc1,0%,72% (active),78.9% (active),3%,51%,39.7%,0%,89% (active),94% (active),-3%,80% (active),69.5%,0%,62%,76.5% (active),2,86% (active),83.8% (active)
Clc1ccc(C2=NCON=C2c2ccc(Cl)cc2)cc1,17%,97% (active),87.9% (active),7%,99% (active),90.5% (active),10%,99% (active),91% (active),9%,98% (active),89.5% (active),20%,99% (active),90.8% (active),7,97% (active),-18.7%
COC(=O)/C=C/c1c2ccccc2cc2ccccc12,11%,28%,14.8%,13%,39%,25.2%,18%,46%,64.3%,8%,24%,39.8%,9%,28%,37%,6,36%,75.3% (active)
CCC(=O)OC1=C(Br)C(=O)c2ccccc2C1=O,14%,85% (active),89.6% (active),17%,94% (active),57.4%,25%,68%,80.3% (active),4%,68%,1.15%,18%,96% (active),18.9%,38,85% (active),76.6% (active)
